In the library only some 8.7% were active in any assay of this set; here they are far more common.
BAZ2B inh: qHTS Assay for Inhibitors of BAZ2B. 360,000 tested, 4.4% active. Potency, µM (titrated, usually from 114 µM), for the others: top-dose activity change, negative = inhibition, hits mostly inhibitors. AID 504333, 2011. AlphaScreen BAZ2B-H3K14Ac peptide displacement. Bromodomain adjacent to zinc finger domain protein 2B (Homo sapiens), Q9UIF8; also: % is scaled to controls: 0 for no effect and ±100 for the full control effect; nearly all actives have a fitted effect of over 60% in size
Target sequence (Q9UIF8 whole entry, looked up, the tested form may be a part): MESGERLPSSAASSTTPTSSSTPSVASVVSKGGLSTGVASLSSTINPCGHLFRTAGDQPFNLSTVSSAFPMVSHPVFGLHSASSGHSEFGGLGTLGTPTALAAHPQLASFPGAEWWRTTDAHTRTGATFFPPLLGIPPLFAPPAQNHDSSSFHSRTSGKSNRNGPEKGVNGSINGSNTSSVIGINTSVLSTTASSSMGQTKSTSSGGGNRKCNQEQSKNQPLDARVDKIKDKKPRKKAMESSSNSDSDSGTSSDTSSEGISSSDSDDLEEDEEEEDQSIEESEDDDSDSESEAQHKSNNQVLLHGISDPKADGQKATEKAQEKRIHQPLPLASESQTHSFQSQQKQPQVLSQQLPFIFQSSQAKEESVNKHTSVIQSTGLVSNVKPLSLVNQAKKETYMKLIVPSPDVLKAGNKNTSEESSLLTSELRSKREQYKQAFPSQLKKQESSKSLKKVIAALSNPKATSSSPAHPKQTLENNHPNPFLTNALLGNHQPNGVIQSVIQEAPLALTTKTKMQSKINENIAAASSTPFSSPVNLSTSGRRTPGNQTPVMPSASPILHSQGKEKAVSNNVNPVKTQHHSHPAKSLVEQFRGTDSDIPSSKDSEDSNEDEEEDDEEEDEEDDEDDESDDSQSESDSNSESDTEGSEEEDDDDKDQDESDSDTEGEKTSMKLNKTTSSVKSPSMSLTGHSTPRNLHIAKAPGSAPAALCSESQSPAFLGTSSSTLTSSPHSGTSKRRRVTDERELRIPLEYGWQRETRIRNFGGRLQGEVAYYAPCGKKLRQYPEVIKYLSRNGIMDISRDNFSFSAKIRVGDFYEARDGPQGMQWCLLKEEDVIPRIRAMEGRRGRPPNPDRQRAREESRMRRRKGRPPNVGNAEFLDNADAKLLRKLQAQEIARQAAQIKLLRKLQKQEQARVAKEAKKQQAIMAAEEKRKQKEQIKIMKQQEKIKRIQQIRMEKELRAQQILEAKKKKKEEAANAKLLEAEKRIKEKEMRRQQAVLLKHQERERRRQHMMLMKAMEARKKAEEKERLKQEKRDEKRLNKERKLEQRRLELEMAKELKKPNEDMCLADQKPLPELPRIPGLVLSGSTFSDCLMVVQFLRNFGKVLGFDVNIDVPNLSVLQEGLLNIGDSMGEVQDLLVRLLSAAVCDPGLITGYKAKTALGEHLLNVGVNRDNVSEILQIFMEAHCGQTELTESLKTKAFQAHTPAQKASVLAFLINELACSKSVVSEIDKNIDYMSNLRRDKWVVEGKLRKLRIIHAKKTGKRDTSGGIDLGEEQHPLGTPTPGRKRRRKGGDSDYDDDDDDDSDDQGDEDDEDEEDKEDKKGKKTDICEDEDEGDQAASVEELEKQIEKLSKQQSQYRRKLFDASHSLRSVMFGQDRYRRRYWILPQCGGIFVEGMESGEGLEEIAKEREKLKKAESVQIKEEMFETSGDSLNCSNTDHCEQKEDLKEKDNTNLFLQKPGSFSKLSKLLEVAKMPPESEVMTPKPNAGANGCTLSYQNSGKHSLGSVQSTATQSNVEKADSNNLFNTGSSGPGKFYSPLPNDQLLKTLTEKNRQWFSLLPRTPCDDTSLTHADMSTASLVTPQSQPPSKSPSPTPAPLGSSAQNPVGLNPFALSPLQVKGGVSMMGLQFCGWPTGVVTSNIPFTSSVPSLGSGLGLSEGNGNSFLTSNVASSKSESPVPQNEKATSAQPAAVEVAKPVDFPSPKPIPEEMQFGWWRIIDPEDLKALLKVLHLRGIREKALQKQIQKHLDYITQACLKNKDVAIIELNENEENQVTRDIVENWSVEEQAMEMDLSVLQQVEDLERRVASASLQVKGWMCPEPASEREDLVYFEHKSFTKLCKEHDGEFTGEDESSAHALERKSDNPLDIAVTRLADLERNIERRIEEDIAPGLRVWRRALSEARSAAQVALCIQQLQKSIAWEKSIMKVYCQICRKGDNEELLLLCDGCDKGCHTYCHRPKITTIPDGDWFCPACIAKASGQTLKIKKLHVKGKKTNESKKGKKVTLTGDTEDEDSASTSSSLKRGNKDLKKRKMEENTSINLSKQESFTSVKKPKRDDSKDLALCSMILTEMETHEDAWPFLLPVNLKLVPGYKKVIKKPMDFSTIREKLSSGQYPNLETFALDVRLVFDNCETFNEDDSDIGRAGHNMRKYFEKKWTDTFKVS
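In this displacement format the biotinylated H3(5-23) peptide acetylated at Lys14 serves as ligand at 50 nM, with BAZ2B at 50 nM in PBS pH 7.4 containing 0.01% Tween-20. Donor and acceptor beads are 10 ug/mL final.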
Sfp inh: qHTS Assay for Inhibitors of Bacillus subtilis Sfp phosphopantetheinyl transferase (PPTase) | 4'-phosphopantetheinyl transferase ffp (Bacillus subtilis), Q9F4F7 | Biochemical Sfp PPTase activity, qHTS | Potency, µM, without a hit: largest response in the series, negative = inhibition, hits mostly inhibitors | 310,000 tested, 3.5% active | AID 1490, 2009;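 also: the enzyme is Sfp with the accession as filed and its product quenches rhodamine fluorescence; 0% = enzyme reaction without inhibitor and -100% = no enzyme wells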
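After 15 min at room temperature with compound, 15 nM Sfp received 5 uM rhodamine-CoA plus 12.5 uM BHQ-2-ybbR (50 mM Hepes pH 7.6, 10 mM MgCl2). Rate came from the fluorescence difference over 30 min, ex 525/em 598 nm.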
JMJD2A Tudor inh: qHTS Assay for Inhibitors of JMJD2A-Tudor Domain | Lysine-specific demethylase 4A (Homo sapiens), O75164 | AlphaScreen JMJD2A-Tudor / H3K4me3 peptide binding | Potency, µM (doses to about 114 µM), for inactives: at the top dose activity change, negative = inhibition, usual class: inhibitors | 390,000 tested, 4.4% active | AID 504339, 2011; also: % is scaled to controls: 0 for no effect and ±100 for the full control effect; nearly all actives have a fitted effect of over 50% in size
G9a block: qHTS Assay for Inhibitors of Histone Lysine Methyltransferase G9a; 350,000 tested, 8.8% active; Potency, µM (titrated, usually from 102 µM), without a hit: at the highest dose activity, negative = inhibition, hits mostly inhibitors; G9a H3K9 monomethylation, AlphaScreen, 2 h; Histone-lysine N-methyltransferase EHMT2 (Homo sapiens), Q96KQ7; also: % is scaled to controls: 0 for no effect and ±100 for the full control effect; nearly all actives have a fitted effect of over 75% in size
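Chemiluminescent proximity detection of H3K9 monomethylation, read after 10 min bead incubation in the dark. Reaction: 20 nM G9a, 500 nM biotin-H3K9 peptide, 20 uM SAM cofactor, 2 h, room temperature, following 15 min enzyme-compound preincubation.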
HP1b chromo inh: HTS for Inhibitors of HP1-beta Chromodomain Interactions with Methylated Histone Tails; Chromobox protein homolog 1 (Homo sapiens), P83916; 390,000 tested, 0.56% active; Potency, µM (highest dose often 114 µM), for inactives: at the highest dose activity change, negative = inhibition, usual class: inhibitors; AlphaScreen HP1-beta / biotin-H3K9me3 peptide binding; also: nearly all actives have a fitted effect of over 70% in size
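HP1-beta protein (50 nM final) preincubated 30 min at room temperature with biotinylated H3(1-18)K9me3 peptide (50 nM) in PBS pH 7.4, 0.01% Tween-20, then compound added for 30 min. AlphaScreen streptavidin donor/nickel chelate acceptor beads (10 ug/mL final), 30 min dark, luminescence read.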
ALOX12 inh: Primary qHTS assay for inhibitors of human arachidonate 12S-lipoxygenase (ALOX12): Round 2; purified 12hLO, xylenol orange hydroperoxide absorbance; Potency, µM (series often up to 108 µM), for the others: top-dose activity change, negative = inhibition, usual class: inhibitors; 580,000 tested, 1.1% active; also: % is scaled to controls: 0 for no effect and ±100 for the full control effect
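Purified human 12hLO (150 nM final) in 25 mM Hepes, 0.01% Triton X-100, pH 7.0 was preincubated 15 min at room temperature with compound. Then 40 uM arachidonic acid was added, 30 min. Hydroperoxide was read by Fe-XO absorbance ratio 573/405 nm.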
* = called active by the depositor; u = inconclusive; x = no result given; [ ] = another dose, or the depositor's remark. Calls follow the shape of the dose curve; as a rule, active = well fitted curve in the direction sought with a large enough effect; inconclusive = small, poorly fitted or top-dose-only effect, or another doubt; inactive = no such curve, though single readings can be large; an effect the other way counts as inactive or inconclusive. Potency is read from the fitted curve at half-maximal effect.

SMILES	BAZ2B inh	Sfp inh	JMJD2A Tudor inh	G9a block	HP1b chromo inh	ALOX12 inh
O=C(C1=C(O)C(=O)N(CC2CCCO2)C1c1ccccc1[N+](=O)[O-])c1ccco1 (configuration not stated)	-2.8%	-6.9%	-13.6%	35.5µM*	2.6%	u
CCOc1ccc(C(=O)Nc2cc3c(cc2N2CCCC2)n(CC)c(=O)n3CC)cc1OCC	u	5.0%	-31.9%	44.7µM*	6.7%	0.0%
O=C1N/C(=C/c2cccn2-c2ccc(F)cc2)C(=O)N1Cc1ccccc1F	-5.5%	-0.7%	-10.5%	u	13.8%	-23.8%
Cc1ccc(-c2nc3cccc(C)n3c2Nc2ccc3c(c2)OCO3)o1	28.2µM*	x	39.8µM*	17.8µM*	u	u
COc1ccccc1NC(=S)NCc1ccco1	-3.2%	56.2µM*	-22.5%	u	13.4%	0.0%
COc1ccc2nc([C@H]3CCN(Cc4ccccc4)C3)[nH]c2c1	x	x	x	x	x	38.9%[176 µM]
COc1ccc(C2Nc3ccccc3C(=O)N2Cc2cccc(Cl)c2)cc1COc1ccc(NC(C)=O)cc1 (configuration not stated)	x	x	-30.6%	x	x	x
CCOC(=O)c1cnc2ccc(C)cc2c1Nc1ccc(N(CC)CC)cc1	3.55µM*	x	12.6µM*	4.47µM*	10µM*	-4.0%
COCCN1CCCCCC(O)c2cc(C(=O)NC3CCCCC3)ccc21 (configuration not stated)	x	x	x	x	x	6.4%
Oc1ccc(C(=S)N2CCN(c3cccc(Cl)c3)CC2)cc1	39.8µM*	15.8µM*	56.2µM*	5.01µM*	u	u
CSc1ccc(-c2nc3cccc(C)n3c2Nc2ccc3c(c2)OCO3)cc1	x	x	28.2µM*	5.62µM*	u	u
OC(c1ccccn1)C(O)c1ccccn1 (configuration not stated)	x	x	50.1µM*	x	-11.4%	-0.2%
Cc1ccc(N2C(=O)C3C(C2=O)N2CCCN2C3c2ccccc2)cc1C (configuration not stated)	-20.8%	19.9%	-14.8%	u	u	-11.6%
COc1ccccc1N1CCN(/N=C/c2ccc(Cl)c([N+](=O)[O-])c2)CC1	17.8µM*	-14.5%	u	x	u	u
Cc1nc2cc(S(=O)(=O)N3CCOCC3)ccc2n1CCNC(=O)C1CC1	x	x	x	x	x	63.0%
C#Cc1cccc(NC(=O)Cc2ccc(OC)cc2)c1	x	x	x	x	x	-10.1%
CN(C)c1ccc(NC(=O)CSc2nnc(-c3ccco3)c(-c3ccco3)n2)cc1	25.1µM*	u	u	25.1µM*	u	-30.4%
O=C1N[C@@H]2CCN(S(=O)(=O)c3cccc(F)c3)[C@@H]2C(=O)N1c1ccc(F)cc1	x	x	x	x	x	-2.9%[176 µM]
Cc1ccc(-c2cnc(SCCNC(=O)c3ccco3)[nH]2)cc1	-34.0%	x	-21.2%	44.7µM*	-0.3%	-7.0%
CC1(C)CC(=O)C(=Cc2cn(-c3ccccc3)nc2-c2ccccc2)C(=O)C1	x	x	-0.4%	x	42.6%	4.1%
CCSc1nnc(-c2nn(Cc3ccccc3)c(=O)c3ccccc23)o1	x	x	x	x	x	-7.1%
O=C1NC2(CCN(CC3CCCCC3)CC2)Oc2ccccc21	x	x	x	x	x	-19.0%[176 µM]
CC(C)CCN1CCC2(CC1)COc1ccccc1NC2=O	x	x	x	x	x	51.2%[176 µM]
CCn1cc(CN2CCc3c([nH]c4ccccc34)C2c2cccc(OC)c2)c(C)n1 (configuration not stated)	79.4µM*	0.3%	u	x	-20.6%	-15.0%
Cc1ccc(-c2nn(-c3ccccc3)cc2C=C2C(=O)CC(C)(C)CC2=O)cc1	u	25.1µM*	-32.9%	15.2%[0.0925 µM]	-5.8%	7.94µM*
SMILES	BAZ2B inh	Sfp inh	JMJD2A Tudor inh	G9a block	HP1b chromo inh	ALOX12 inh
Cc1cccc(NC(=O)CNC(=O)CCc2nc3sc4c(c3c(=O)[nH]2)CCCC4)c1C	39.8µM*	x	39.8µM*	50.1µM*	u	10µM*
CCN1CCN(c2ccc(S(=O)(=O)N3CCCCC3)cc2NC(=O)c2cccc(F)c2)CC1	-32.0%	x	-22.3%	u	-12.4%	10.3%
CN(C)c1ccc(C2CNC(c3ccc(Cl)c([N+](=O)[O-])c3)c3[nH]c4ccccc4c32)cc1 (configuration not stated)	10µM*	5.4%	35.5µM*	u	u	-17.6%
CCC(=O)N1CCc2cc(S(=O)(=O)CCC(=O)Nc3cccc(F)c3)ccc21	9.1%	1.6%	7.2%	22.4µM*	35.6%	u
CC(C)(C)C(=O)NC(c1ccccc1)c1c(O)ccc2ccccc12 (configuration not stated)	-0.8%	13.1%	-18.1%	u	23.0%	u
CCOc1ccc(-c2cn3c(n2)sc2cc(C(=O)NCCCc4ccccc4)ccc23)cc1	-15.8%	x	4.3%	22.4µM*	39.2%	-17.7%
CCOC(=O)CCNC(=O)c1ccc(Br)cc1Cl	x	x	x	x	x	48.2%
CCc1ccc(NC(=S)/N=C(\N)Nc2nc(C)c3cc(CC)ccc3n2)cc1	-16.5%	26.8%	-33.3%	-4.3%[59 µM]	24.8%	35.5µM*
CCCc1nnc([C@H]2CCN(C(=O)COC)C2)o1	x	x	x	x	x	-2.3%[176 µM]
C=CCn1c(COc2ccc(Cl)cc2)nnc1SCc1ccc(C#N)cc1	3.4%	2.1%	u	28.2µM*	59.1%	-3.0%
CCOC(=O)C(O)(NC(=O)c1c(F)cccc1F)C(F)(F)F (configuration not stated)	x	x	x	x	x	10.0%
Cc1n[nH]c(=O)c2c(NC(=O)CSc3nnc(-c4ccncc4)n3C)oc(C)c12	-1.4%	26.9%	u	86.6%	29.8%	-16.4%
CCCC(C(=O)NCc1ccc(OC)c(OC)c1)c1ccccc1 (configuration not stated)	x	x	x	x	x	-41.7%
COc1ccc(C(=O)Nc2ccc3oc(-c4ccc(F)cc4)nc3c2)cc1OC	x	x	x	x	x	14.4%
O=C(C1CCN(c2ncnc3c2nc2n3CCCCC2)CC1)N1CCN(c2cccc(Cl)c2)CC1	31.6µM*	-1.6%	u	10.7%	37.5%	-2.2%
CCN(CC)S(=O)(=O)c1cccc(C(=O)NC2=NCCS2)c1	-1.6%	22.1%	-16.4%	50.1µM*	13.9%	15.7%
CC(=O)Nc1ccc(C(=O)Nc2nc(-c3ccccn3)cs2)cc1	5.62µM*	15.8µM*	56.2µM*	u	28.2%	-22.5%
COc1ccc(OC)c(/C=c2\sc3nc(-c4cccs4)nn3c2=O)c1	-3.6%	-18.9%	-16.7%	11.2µM*	9.6%	-10.9%
COc1cccc(OC)c1OCc1ccon1	x	x	x	x	x	0.4%
CC(=O)c1ccccc1NC(c1nnnn1-c1c(C)cccc1C)C1CC1 (configuration not stated)	x	x	x	x	x	-0.7%
COc1cccc(C2c3[nH]c4ccccc4c3CCN2Cc2cccn2-c2ncccn2)c1 (configuration not stated)	u	1.7%	u	39.8µM*	u	-14.9%
CCCC(=O)Nc1nc2ccc(OCC)cc2s1	2.4%	7.1%	-13.8%	-33.3%	23.4%	-8.2%
C(=N\c1nccs1)/Nc1nccs1	79.4µM*	-21.2%	35.5µM*	28.2µM*	-77.3%	u
CC1N(C)c2cccc3cccc(c23)N1C	50.1µM*	-10.9%	-32.3%[57.1 µM]	2µM*	u	u

Source: PubChem
